Here are results for 14 targets from the supplement of paper PMC10849652.

About 7,900 targets were measured; listed, in parts, are those with a hit and a random draw of the rest. About 0.6% of all pairs of compound and target were hits.

UniProt Q9NW08, sequence (Q9NW08 whole entry, looked up): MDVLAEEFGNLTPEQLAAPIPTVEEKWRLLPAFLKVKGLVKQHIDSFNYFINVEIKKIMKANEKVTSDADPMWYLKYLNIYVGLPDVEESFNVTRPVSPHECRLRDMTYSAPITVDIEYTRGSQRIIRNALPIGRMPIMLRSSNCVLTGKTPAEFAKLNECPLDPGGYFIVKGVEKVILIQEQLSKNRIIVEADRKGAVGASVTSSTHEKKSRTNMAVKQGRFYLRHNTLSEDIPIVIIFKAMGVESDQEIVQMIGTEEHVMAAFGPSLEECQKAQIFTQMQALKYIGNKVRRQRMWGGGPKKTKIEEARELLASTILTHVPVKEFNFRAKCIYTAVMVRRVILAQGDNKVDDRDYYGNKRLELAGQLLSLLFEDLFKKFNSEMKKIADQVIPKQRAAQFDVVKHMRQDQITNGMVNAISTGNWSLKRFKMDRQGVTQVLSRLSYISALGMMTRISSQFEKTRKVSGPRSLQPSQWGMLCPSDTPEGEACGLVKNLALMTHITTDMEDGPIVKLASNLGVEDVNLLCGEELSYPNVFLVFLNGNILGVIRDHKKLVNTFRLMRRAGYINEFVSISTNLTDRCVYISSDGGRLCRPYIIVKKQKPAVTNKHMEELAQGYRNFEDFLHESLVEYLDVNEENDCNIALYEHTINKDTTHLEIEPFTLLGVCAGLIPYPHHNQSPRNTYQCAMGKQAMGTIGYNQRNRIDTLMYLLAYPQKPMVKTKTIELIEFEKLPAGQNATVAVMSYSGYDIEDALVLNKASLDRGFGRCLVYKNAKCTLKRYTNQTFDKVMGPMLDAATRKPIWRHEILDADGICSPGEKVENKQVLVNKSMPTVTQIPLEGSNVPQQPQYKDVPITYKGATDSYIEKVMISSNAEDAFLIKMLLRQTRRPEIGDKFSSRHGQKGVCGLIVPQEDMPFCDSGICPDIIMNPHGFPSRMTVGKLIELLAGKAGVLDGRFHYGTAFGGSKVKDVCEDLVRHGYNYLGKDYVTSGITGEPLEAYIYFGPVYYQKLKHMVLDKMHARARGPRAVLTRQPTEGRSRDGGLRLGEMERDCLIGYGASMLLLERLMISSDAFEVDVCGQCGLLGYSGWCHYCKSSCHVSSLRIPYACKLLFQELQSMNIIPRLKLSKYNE
UniProt Q8N4L2, sequence (Q8N4L2 whole entry, looked up): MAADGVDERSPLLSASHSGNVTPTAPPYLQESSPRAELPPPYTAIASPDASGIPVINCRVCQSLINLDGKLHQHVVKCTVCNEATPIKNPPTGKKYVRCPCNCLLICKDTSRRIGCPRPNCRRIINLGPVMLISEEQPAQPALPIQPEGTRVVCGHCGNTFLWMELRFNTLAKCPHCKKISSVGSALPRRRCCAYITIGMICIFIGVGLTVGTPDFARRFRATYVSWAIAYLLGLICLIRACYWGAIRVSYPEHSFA
UniProt P10644, sequence (P10644 whole entry, looked up): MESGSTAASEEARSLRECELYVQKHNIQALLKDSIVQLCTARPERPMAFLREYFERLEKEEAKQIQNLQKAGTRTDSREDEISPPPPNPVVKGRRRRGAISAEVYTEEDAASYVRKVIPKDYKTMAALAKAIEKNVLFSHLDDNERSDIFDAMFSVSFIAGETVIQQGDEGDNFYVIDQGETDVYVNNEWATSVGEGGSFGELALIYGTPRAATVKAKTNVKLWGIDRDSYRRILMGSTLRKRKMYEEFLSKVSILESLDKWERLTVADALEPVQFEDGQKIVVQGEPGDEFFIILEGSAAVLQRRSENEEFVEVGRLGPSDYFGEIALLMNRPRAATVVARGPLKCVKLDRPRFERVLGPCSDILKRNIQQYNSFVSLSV
UniProt Q9H814, sequence (Q9H814 whole entry, looked up): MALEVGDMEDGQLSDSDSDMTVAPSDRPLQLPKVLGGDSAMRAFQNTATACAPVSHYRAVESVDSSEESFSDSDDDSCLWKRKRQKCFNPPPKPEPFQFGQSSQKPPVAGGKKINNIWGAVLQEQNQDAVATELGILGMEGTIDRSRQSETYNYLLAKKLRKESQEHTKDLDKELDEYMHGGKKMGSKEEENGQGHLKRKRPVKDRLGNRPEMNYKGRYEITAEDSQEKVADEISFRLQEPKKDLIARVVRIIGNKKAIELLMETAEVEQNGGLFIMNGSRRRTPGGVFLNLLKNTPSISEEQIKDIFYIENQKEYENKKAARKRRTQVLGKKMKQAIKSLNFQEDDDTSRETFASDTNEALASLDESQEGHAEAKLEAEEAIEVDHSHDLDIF
UniProt Q6P4A8, sequence (Q6P4A8 whole entry, looked up): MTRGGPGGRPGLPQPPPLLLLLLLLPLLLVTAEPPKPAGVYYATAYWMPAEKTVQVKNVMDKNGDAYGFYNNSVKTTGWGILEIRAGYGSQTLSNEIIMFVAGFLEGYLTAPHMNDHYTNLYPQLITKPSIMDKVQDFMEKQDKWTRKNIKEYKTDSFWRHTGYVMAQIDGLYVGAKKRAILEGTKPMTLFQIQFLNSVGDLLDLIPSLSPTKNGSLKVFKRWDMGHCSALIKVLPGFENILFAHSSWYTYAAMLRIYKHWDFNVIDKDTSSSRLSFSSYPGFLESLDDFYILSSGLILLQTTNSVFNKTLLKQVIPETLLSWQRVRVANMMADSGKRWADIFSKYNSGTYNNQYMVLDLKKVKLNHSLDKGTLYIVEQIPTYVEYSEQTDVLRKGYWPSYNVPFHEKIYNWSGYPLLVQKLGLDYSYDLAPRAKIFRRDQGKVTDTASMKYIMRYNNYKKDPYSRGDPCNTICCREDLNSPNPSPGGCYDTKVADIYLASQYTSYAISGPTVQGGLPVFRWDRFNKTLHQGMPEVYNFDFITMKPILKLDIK
UniProt Q9Y478, sequence (Q9Y478 whole entry, looked up): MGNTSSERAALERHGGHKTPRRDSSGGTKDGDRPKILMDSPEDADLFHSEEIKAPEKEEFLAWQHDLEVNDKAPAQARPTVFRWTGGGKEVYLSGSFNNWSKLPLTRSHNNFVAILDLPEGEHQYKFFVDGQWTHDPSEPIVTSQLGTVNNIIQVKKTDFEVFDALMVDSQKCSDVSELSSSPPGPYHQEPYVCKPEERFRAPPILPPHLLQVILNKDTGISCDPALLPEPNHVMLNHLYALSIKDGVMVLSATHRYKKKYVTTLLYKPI
UniProt Q13131, sequence (Q13131 whole entry, looked up): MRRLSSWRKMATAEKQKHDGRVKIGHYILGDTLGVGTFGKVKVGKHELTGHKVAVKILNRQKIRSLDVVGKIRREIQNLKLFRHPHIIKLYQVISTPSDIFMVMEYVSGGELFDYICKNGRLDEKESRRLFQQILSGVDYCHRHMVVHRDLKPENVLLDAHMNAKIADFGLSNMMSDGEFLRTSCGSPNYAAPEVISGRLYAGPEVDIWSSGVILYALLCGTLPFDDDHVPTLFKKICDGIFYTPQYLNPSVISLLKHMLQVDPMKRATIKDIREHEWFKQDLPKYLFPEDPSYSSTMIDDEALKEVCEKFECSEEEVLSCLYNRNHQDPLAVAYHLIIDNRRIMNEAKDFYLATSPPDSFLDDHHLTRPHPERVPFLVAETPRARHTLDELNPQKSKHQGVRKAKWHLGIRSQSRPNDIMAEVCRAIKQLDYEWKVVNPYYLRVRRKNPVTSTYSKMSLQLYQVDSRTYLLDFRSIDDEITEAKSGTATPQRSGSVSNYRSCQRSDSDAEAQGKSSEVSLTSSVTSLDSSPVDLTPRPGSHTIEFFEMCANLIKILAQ
UniProt P62191, sequence (P62191 whole entry, looked up): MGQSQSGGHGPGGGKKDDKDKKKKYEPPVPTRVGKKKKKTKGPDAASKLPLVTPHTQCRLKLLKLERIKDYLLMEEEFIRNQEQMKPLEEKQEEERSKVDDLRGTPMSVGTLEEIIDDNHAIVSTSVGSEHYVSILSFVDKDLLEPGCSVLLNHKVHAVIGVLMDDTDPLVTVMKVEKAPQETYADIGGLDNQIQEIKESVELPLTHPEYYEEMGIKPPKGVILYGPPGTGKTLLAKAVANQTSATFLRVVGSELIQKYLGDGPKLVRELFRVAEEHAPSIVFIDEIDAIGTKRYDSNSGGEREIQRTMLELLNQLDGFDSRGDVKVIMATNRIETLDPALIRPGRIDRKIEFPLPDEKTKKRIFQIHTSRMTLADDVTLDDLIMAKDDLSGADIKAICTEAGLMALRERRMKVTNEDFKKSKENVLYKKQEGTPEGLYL
UniProt P15735, sequence (P15735 whole entry, looked up): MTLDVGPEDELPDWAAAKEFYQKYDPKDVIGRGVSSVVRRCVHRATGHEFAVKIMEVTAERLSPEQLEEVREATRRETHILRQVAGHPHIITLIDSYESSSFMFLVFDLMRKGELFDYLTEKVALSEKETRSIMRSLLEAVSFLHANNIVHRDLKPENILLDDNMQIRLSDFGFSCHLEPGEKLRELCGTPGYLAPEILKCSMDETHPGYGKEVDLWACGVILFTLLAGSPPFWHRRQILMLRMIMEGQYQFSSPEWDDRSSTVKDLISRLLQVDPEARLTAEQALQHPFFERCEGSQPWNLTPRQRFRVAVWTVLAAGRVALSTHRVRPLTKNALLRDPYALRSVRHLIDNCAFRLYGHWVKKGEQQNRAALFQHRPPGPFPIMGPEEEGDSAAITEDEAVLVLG
UniProt P43686, sequence (P43686 whole entry, looked up): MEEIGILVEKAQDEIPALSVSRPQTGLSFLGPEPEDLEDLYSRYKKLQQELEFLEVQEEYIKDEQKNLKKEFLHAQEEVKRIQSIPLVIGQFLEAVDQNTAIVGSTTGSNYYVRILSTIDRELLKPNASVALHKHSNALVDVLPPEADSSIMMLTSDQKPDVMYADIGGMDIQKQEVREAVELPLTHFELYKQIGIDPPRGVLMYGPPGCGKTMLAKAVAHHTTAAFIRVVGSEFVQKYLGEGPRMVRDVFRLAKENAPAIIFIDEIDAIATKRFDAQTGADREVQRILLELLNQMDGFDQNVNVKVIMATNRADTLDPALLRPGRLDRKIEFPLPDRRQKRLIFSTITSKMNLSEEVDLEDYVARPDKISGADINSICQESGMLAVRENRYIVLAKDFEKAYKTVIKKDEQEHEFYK

Compound in the experiment: CC(C)C1=C2N=C(C=C(N2N=C1)NCC3=CC=CC=C3)NCCCCCCN
The experiment can be described thus: log2 fold change, soluble protein after heating vs DMSO (PISA); higher = thermal stabilisation; K562 cells, 10 uM, 30 min; active = over 0.2 and 3.5 SD of the protein, either way, in both replicates (recomputed). An outline of the steps: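 For each measurement, 10 μM compound was applied for 30 min to K562 cells at 2×10^6 cells/mL. Aliquots were heated for 3 min across 48°C-58°C, pooled, and extracted in PBS with 0.5% NP-40 at 4°C; the supernatant after 21,000xg for 90 min was soluble protein. This was quantified by TMTpro 16plex LC-MS/MS with channel sums equalised, and thermal stability was reported relative to control samples from duplicates, on a log2 fold-change scale.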
On to POLR3B (UniProt Q9NW08), for which the log2 fold change was -0.183 (inactive).
As for PHKG2 (UniProt P15735), the log2 fold change is -0.041 (inactive).
Consider POLR2D (UniProt O15514), for which the log2 fold change is 0.374 (active).
The result for PRKAB1 (UniProt Q9Y478) reads -0.006 (inactive).
The result for PRKAA1 isoform 2 (UniProt Q13131) reads -0.025 (inactive).
The result for PSMC4 (UniProt P43686) reads 0.034 (inactive).
For the target PRKAR1A (UniProt P10644), the log2 fold change is -0.149 (inactive).
The result for PIK3R1 (UniProt P27986) reads -0.011 (inactive).
Take PHAX (UniProt Q9H814): the log2 fold change was -0.16 (inactive).
Regarding PIP4P2 (UniProt Q8N4L2), the log2 fold change was -0.624 (active).
The result for PLBD1 (UniProt Q6P4A8) reads -0.012 (inactive); that for PSMC1 (UniProt P62191), 0.04 (inactive).
On to PDE12 (UniProt Q6L8Q7), for which the log2 fold change is -0.032 (inactive).
PARN (UniProt O95453): the log2 fold change was -0.025 (inactive).
